The whole screen tested about 52,000 compounds, of which about 4,300 (8.3%) were called active. This excerpt belongs to a sample that is enriched for actives. Unmarked numbers belong to inactive results. Rule as the data show it: active = survival mostly below about 52% (no sharp cut-off); inactive = mostly above about 56%.

This note sets out measurements from PubChem BioAssay AID463173 (ICCB-Longwood Screening Facility, Harvard Medical School, 2010).

This assay deals with DeltatarO mutant. The assay is described as follows: S. aureus survival, RN4220 and DeltatarO strains – OD600, teichoic acid synthesis inhibitors, primary screen (AID 463173). The settings on record: S. aureus RN4220 wild type/DeltatarO growth, OD600, 18 h, hits give low values, screened at 18.75 µg/mL (by protocol).
`O=C(Cn1ccn(-c2ccc(F)cc2)c(=O)c1=O)Nc1ccccc1C(F)(F)F`: the survival was 50%.
Next, `O=C(c1noc2c1CCCCC2)N1CCN(c2cccc(Cl)c2)CC1`: 69%.
On to `O=C(Nc1ccc(F)cc1F)c1ccc(-n2cnnc2)cc1`, for which the survival was 73%.
For `Cc1cccc(-n2c3c(cc(-c4nc(-c5ccc(Cl)cc5)cs4)c2=O)C(=O)CC(C)(C)C3)c1`, the survival was 62% (active).
For `Cc1cc(S(=O)(=O)Nc2ccc3oc4c(c3c2)CCCC4)ccc1Cl`, the survival was 41% (active).
Regarding `COc1ccc(-c2onc(C)c2C)cc1S(=O)(=O)N1CCN(c2cc(C)ccc2C)CC1`, the survival was 81%.
As for `CCOc1ccc(CC(=O)Nc2ccc3nc(N4CCCCC4)cc(C)c3c2)cc1OCC`, the survival was 92%.
For `Cc1cccc(-c2cc3nc(-c4ccccc4)cc(=O)n3[nH]2)c1`, the survival was 97%.
For the compound `COc1ccc(C(=O)N2CC(=O)Nc3ccc(C)cc3C2c2ccccc2)cc1OC` (configuration not stated), the survival is 61%.
In the case of `CCNC(=O)C1CCCN(c2ncnc3onc(C)c23)C1` (configuration not stated), the survival is 101%.
Consider `Cc1ccc2oc(-c3ccc(Cl)c(NC(=O)c4ccc(-c5ccccc5[N+](=O)[O-])o4)c3)nc2c1`, for which the survival was 74%.
As for `COc1ccccc1CCNC(=O)C1CCN(c2nc3ccccc3nc2C(F)(F)F)CC1`, the survival is 117%.
Take `Cc1ccc(C)c(NC(=O)C(c2ccccc2)N2Cc3ccccc3C2=O)c1` (configuration not stated): the survival was 117%.
Regarding `CCN(C(=O)C1CCCN(c2ncnc3c2nc2n3CCCCC2)C1)c1cccc(Cl)c1` (configuration not stated), the survival is 82%.
Next, `Cc1ccc(NC(=O)Cc2ccc(NC(=O)N3CCCCc4ccccc43)cc2)cc1Cl`: 93%.
On to `O=C(NCC(c1cccs1)S(=O)(=O)c1ccccc1)c1ccc(C(F)(F)F)cc1` (configuration not stated), for which the survival is 90%.
The same measure for `CCOc1ccc(/C=C/c2nc(C#N)c(NCc3ccc(OC)cc3)o2)cc1`: 68%; for `CCN1CCN(CCC(=O)Nc2ccc3c(c2)CCC3)CC1`: 95%.
Turning to `CCCS(=O)(=O)c1ncc(Cl)c(C(=O)N(Cc2ccccc2)Cc2ccco2)n1`, the survival was 40% (active).
For `Cc1ccc(-c2nnc(Nc3ccc(O)cc3)c3ccccc23)cc1S(=O)(=O)NCC1CCCO1` (configuration not stated), the survival was 93%.
The same measure for `Cc1cccn2c(Nc3ccccc3)c(-c3cccs3)nc12`: 89%.
In the case of `O=C(NCc1ccccc1)c1ccc(Cn2c(=O)c3cccn3c3cccnc32)cc1`, the survival is 108%.
Regarding `CCOC(=O)c1cc(OC(=O)c2cccc(C)c2)n(-c2ccccc2)n1`, the survival was 59%.
Consider `Cc1ccc(C)c(Oc2nc3c(c(=O)n(C)c(=O)n3C)n2Cc2ccccc2)c1`, for which the survival was 32% (active).
With `CCCn1c(=O)c2sccc2n2c(CCCC(=O)Nc3ccc(C)c(F)c3)nnc12`, the survival is 88%.
For the compound `O=C1C(=O)N(C2CCN(C(=O)c3ccccc3Cl)CC2)CCN1Cc1ccc(F)cc1`, the survival is 67%.
Consider `COc1ccc(-n2nc(C(=O)Nc3ccc(Br)cc3C)c3c4ccccc4n(C)c3c2=O)cc1`, for which the survival is 97%.
`COc1ccccc1NC(=O)CCCOc1cc(=O)n(C)c2ccccc12`: the survival is 114%.
For the compound `CC(C)Oc1ccc(C(=O)N2CCC(c3nc4ccccc4s3)CC2)cc1`, the survival was 49%.
`CNC(=O)C1c2ccccc2Oc2ccccc21`: the survival was 91%.
For the compound `O=C(NCc1ccc(Cl)cc1)c1cnc(N2CCCCC2)c2ccccc12`, the survival is 84%.
Consider `CCOc1ccc(N2CC(c3nc4ccccc4n3CCCOc3ccccc3OC)CC2=O)cc1` (configuration not stated), for which the survival is 81%.
In the case of `COc1cn(CC(=O)Nc2cccc(C)c2)c(CN2CCCCC2)cc1=O`, the survival was 85%.
The same measure for `Cc1ccc(NC(=O)Cn2c(=O)n(Cc3nc(-c4ccccc4)no3)c(=O)c3cc4c(cc32)OCO4)cc1C`: 77%; for `CCOC(=O)c1ccccc1NC(=O)CN1CCCN(Cc2cc(C)ccc2C)S1(=O)=O`: 126%.
Take `CCn1c2ccccc2c2cc(CN3CCN(Cc4cccc(Cl)c4)CC3)ccc21`: the survival was -1% (active).
As to `CCNS(=O)(=O)c1cccs1`, the survival was 96%.
For the compound `CC(=O)c1ccc(NC(=O)c2nc3ccccc3n(C)c2=O)cc1`, the survival is 80%.
As to `CCc1ccc(CNC(=O)c2cc3c(=O)n(Cc4cccs4)ccc3nc2C)cc1`, the survival is 32% (active).
`COc1ccc(C2(CNC(=O)C(=O)Nc3cccc(C(F)(F)F)c3)CCCC2)cc1OC`: the survival is 102%.
The same measure for `O=C(Nc1ccc(O)c(-c2nc3ccccc3o2)c1)c1cccs1`: 75%; for `O=C(CCn1c(=O)c2cccn2c2cccnc21)N1CCN(c2ccc(F)cc2)CC1`: 88%; for `CN1CCSc2ccc(C(=O)NCc3ccccc3)cc21`: 67%.
Consider `O=C(Nc1ccc(F)cc1)c1oc2ccccc2c1NC(=O)C1CCCCC1`, for which the survival is 11% (active).
As for `Cc1ccc2nc(COc3ccccc3NC(=O)c3ccc(F)cc3)cc(=O)n2c1`, the survival is 20% (active).
Consider `COc1ccccc1CNC(=O)CCC1N=C2c3ccccc3N=C(SCc3cccc(Cl)c3)N2C1=O` (configuration not stated), for which the survival was 49%.
On to `Cc1ccc(NC(=O)CSc2nc3c([nH]c4ccccc43)c(=O)n2-c2ccccc2)c(C)c1`, for which the survival was 96%.
`Cc1ccc(-n2ncc(C(=O)NCc3ccco3)c2C2CCN(C(=O)OC(C)(C)C)CC2)c(C)c1`: the survival was 25% (active).
Turning to `COc1ccc(NC(=O)C(Cc2ccccc2)NS(=O)(=O)c2ccc3c(c2)CCN3C(C)=O)cc1` (configuration not stated), the survival is 72%.
For `CCCN1CCN(CCCNC(=O)c2ccc3c(c2)sc2nc(-c4ccc(C)cc4)cn23)CC1`, the survival was 18% (active).
Regarding `Cc1cc(NC(=O)CSc2ccccc2)no1`, the survival was 88%.
Take `COc1ccc(CNC(=O)c2ccc(NC(=O)N3CCSc4ncccc43)cc2)cc1`: the survival is 84%.
Turning to `COC(=O)C(C)Sc1ncnc2c1c(-c1ccccc1)cn2-c1ccc(F)cc1` (configuration not stated), the survival was 76%.
The same measure for `Cc1ccc(CNC(=O)C(C(C)C)N2Cc3ccccc3C2=O)cc1` (configuration not stated): 73%; for `CC(C(=O)NCc1ccccc1)n1ccc2cc(S(=O)(=O)N3CCCC3)ccc21` (configuration not stated): 20% (active).
For the compound `CCOc1ccc(C(=O)c2oc3ccccc3c2NC(=O)Cc2coc3cc(C)cc(C)c23)cc1`, the survival was 100%.
Next, `COc1ccc(CN2CCc3c(c(=O)n4ncc(C(=O)N5CCN(c6ccccc6OC)CC5)c4n3C)C2)cc1`: 89%; `Cc1ccccc1OCC(=O)Nc1ccc(-c2nc3cc(Cl)cc(Cl)c3o2)cc1`: 62%; `COc1cccc(NC(=O)CSc2nnc3scc(-c4ccc(Cl)cc4)n23)c1`: 52%.
For `CCS(=O)(=O)N1CCc2cc(C(=O)Nc3ccc(OC)c(Cl)c3)ccc21`, the survival is 47%.
Take `Cc1ccc(C)c(Cn2c(=O)n(-c3ccccc3)c(=O)c3c4c(sc32)CCCC4)c1`: the survival was 120%.
As to `COc1ccc(C)cc1NC(=O)CSc1nc(=O)n(Cc2ccco2)c2c1CCC2`, the survival was 116%.
As for `COc1ccc(NC(=O)C2CCN(S(=O)(=O)c3c(C)noc3/C=C/c3cccs3)CC2)cc1`, the survival is 90%.
In the case of `N#Cc1c[nH]n2c(NC3CCCC3)c(-c3cccc(Br)c3)nc12`, the survival was 45%.
The same measure for `Cc1ccc(S(=O)(=O)c2cnc(SCC(=O)Nc3cc(C)cc(C)c3)nc2N)cc1`: 102%.
As for `Cc1cccc(N(CC(O)Cn2c3ccccc3c3ccccc32)S(=O)(=O)c2ccc(F)cc2)c1` (configuration not stated), the survival was 58%.
As to `Cc1ccc(CCNC(=O)NCc2noc3ccccc23)cc1`, the survival was 102%.
`CCc1cccc(C)c1NC(=O)Cn1cnc2c1c(=O)n(C)c(=O)n2C`: the survival is 74%.
Consider `COc1ccc(S(=O)(=O)N2CCN(C(=O)c3cc(-c4ccc(Br)cc4)n[nH]3)CC2)cc1OC`, for which the survival was 73%.
For the compound `Cn1c(SCc2ccc(F)cc2)nc2ccc(C(=O)NCc3ccc(Cl)cc3)cc21`, the survival is 50%.
In the case of `COc1ccc(NC(=O)c2ccco2)cc1NC(=O)c1ccccc1[N+](=O)[O-]`, the survival is 49%.
The same measure for `FC(F)(F)c1cccc(Nc2c3c(nc4ccc(Cl)cc24)CCC3)c1`: 9% (active).
`C=CCNC(=O)CSc1nc2cc(C)cc(C)c2cc1C#N`: the survival is 58%.
Regarding `COc1cc(C2C(C(=O)Nc3ccccc3C)=C(C)Nc3nc(SCc4cc(C)ccc4C)nn32)ccc1O` (configuration not stated), the survival was 105%.
With `CC1CCCN(S(=O)(=O)c2ccc(NC(=O)c3nc(SC(C)C)ncc3Cl)cc2)C1` (configuration not stated), the survival is 44% (active).
Consider `CC(=O)NC1(c2ccccc2)CCN(Cc2nnnn2C(C)(C)C)CC1`, for which the survival is 91%.
For the compound `O=C(COc1ccc(S(=O)(=O)NC2CCCCC2)cc1Cl)NCc1ccccn1`, the survival is 104%.
The same measure for `O=C(Nc1ccccc1C(F)(F)F)N1CCOc2ccc(Cl)cc21`: 46%.
On to `O=S(=O)(c1ccc(C2CCCCC2)cc1)N1CCN(c2ccc(Cl)c(Cl)c2)CC1`, for which the survival was 54% (active).
Next, `CCN(C(=O)CCS(=O)(=O)c1ccc2c(c1)CCN2C(C)=O)c1cccc(C(F)(F)F)c1`: 101%; `CCc1ccc2occ(CC(=O)Nc3c(C(=O)c4ccccc4)oc4ccccc34)c2c1`: 95%.
Consider `Cc1ccc(OCC(=O)Nc2cccc(C(=O)OCc3cc(=O)n4c(C)csc4n3)c2)cc1`, for which the survival is 89%.
Next, `COc1ccc(C2c3cc(OC)c(OC)cc3CC(=O)N2c2ccc(C)c(F)c2)cc1` (configuration not stated): 79%.
The same measure for `O=C(OC(C(=O)NC1CCCC1)c1cccnc1)C1=Cc2ccccc2OC1` (configuration not stated): 96%.
Turning to `CCc1cccc(NC(=O)CCc2c(C)nc3c(c2C)c(=O)n(C)c(=O)n3C)c1`, the survival was 93%.
For the compound `O=C(c1ccc(Cl)cc1)n1nc(-c2ccccc2)nc1NCc1ccco1`, the survival is 29% (active).
As for `CCn1nc(-c2ccccc2)c(-c2ccccc2)c(C(=O)Nc2nc(C)c(C(C)=O)s2)c1=O`, the survival was 53%.
